# High-throughput results deposited in PubChem BioAssay by National Center for Advancing Translational Sciences (NCATS).
# Compounds with a hit are over-represented: about 12% of the library has one in this group of screens.
# G9a block: blocks human histone lysine methyltransferase G9a; Q96KQ7; G9a H3K9 monomethylation, AlphaScreen, 2 h; Potency, µM (highest dose often 102 µM), most hits filed as inhibitors; hit rate 8.8% among 350,000; also: nearly all actives have a fitted effect of over 75% in size
# Target sequence (Q96KQ7 913-1193 limits assumed): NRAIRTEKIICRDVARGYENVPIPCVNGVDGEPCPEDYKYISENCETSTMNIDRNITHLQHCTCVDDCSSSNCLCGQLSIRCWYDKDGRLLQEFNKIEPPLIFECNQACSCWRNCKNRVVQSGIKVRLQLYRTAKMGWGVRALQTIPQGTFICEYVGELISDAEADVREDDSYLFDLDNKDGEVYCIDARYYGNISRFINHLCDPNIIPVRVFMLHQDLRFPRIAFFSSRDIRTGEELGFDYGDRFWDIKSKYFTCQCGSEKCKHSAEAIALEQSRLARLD
#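 Enzyme 20 nM + cpd, 15 min RT; add b-H3K9 pep 500 nM / SAM 20 uM; 2 h RT; anti-H3K9me1 Ab 0.5 ug/mL + SA donor / anti-rabbit acceptor beads 20 ug/mL each, 10 min; AlphaScreen read.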
# HP1b binding inh: HP1-beta chromodomain-methylated histone interaction inhibition; P83916; AlphaScreen HP1-beta / biotin-H3K9me3 peptide binding; Potency, µM (highest dose often 114 µM), usual class: inhibitors; hit rate 0.56% among 390,000; also: nearly all actives have a fitted effect of over 70% in size
#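 HP1-beta protein (50 nM final) preincubated 30 min at room temperature with biotinylated H3(1-18)K9me3 peptide (50 nM) in PBS pH 7.4, 0.01% Tween-20, then compound added for 30 min. AlphaScreen streptavidin donor/nickel chelate acceptor beads (10 ug/mL final), 30 min dark, luminescence read.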
# PI5P4Ka inh: inhibitors of human PI5P4K alpha; P48426; PI5P4Kalpha enzyme, ADP-Glo luminescence, 60 min; stronger effect = lower value; max response, %; hit rate 1.2% among 330,000; AID 652105; active = max response of -50% or lower; inconclusive = between -30% and -50%; inactive = -30% or higher; also: value at the top dose of about 77 µM
# Target sequence (P48426 whole entry, looked up): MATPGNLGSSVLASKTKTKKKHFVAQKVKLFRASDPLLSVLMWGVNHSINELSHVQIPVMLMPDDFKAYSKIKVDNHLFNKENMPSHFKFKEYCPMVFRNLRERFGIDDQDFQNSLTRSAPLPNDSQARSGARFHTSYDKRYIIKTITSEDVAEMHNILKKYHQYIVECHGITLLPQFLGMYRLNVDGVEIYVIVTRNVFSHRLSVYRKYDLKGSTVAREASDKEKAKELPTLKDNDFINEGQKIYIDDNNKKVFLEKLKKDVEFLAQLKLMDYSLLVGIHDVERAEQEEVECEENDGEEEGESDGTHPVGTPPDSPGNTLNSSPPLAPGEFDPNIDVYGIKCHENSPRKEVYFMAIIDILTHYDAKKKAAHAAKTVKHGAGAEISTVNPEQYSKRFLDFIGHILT
#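 Single end-point luminescence (ADP-Glo) quantified ADP from PI5P4Kalpha turnover; ATP 5 microM final, 1 h at RT, 0.1% CHAPS and 0.28 mM EGTA in HEPES pH 7.4.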
# BAZ2B inh: BAZ2B (human) inhibition | Q9UIF8 | AlphaScreen BAZ2B-H3K14Ac peptide displacement | Potency, µM (top dose mostly 114 µM), most hits filed as inhibitors | hit rate 4.4% among 360,000 | AID 504333; also: nearly all actives have a fitted effect of over 60% in size
#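 BAZ2B (50 nM) with biotin-H3(5-23)K14Ac peptide (50 nM) in PBS pH 7.4, 0.01% Tween-20, preformed 30 min, then compound 30 min at room temperature; top concentration 110uM. AlphaScreen streptavidin donor/nickel chelate acceptor beads (10 ug/mL final), 20 min dark, signal read.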
# JMJD2A Tudor inh: blocks the human JMJD2A Tudor domain; hit rate 4.4% among 390,000; O75164; AlphaScreen JMJD2A-Tudor / H3K4me3 peptide binding; Potency, µM (top dose mostly 114 µM), hits mostly inhibitors; also: nearly all actives have a fitted effect of over 50% in size
# PLK1 PBD block: inhibitors of human PLK1 polo-box domain binding | Plk1 PBD binding of FITC phosphopeptide, fluorescence polarization | hit rate 2.8% among 360,000 | AID 720504 | Potency, µM, hits mostly inhibitors | P53350; also: series mostly up to about 57 µM; nearly all actives have a fitted effect of over 65% in size
# A number is an active result; – = inactive; ? = inconclusive; · = no result shown; ! = a repeat was not active; [ ] = dose if it differs, or a comment. Unless noted, calls follow the shape of the dose curve; as a rule, active = well fitted curve in the direction sought with a large enough effect; inconclusive = small, poorly fitted or top-dose-only effect, or another doubt; inactive = no such curve, though single readings can be large; an effect the other way counts as inactive or inconclusive.
SMILES,G9a block,HP1b binding inh,PI5P4Ka inh,BAZ2B inh,JMJD2A Tudor inh,PLK1 PBD block
CCOC(=O)C1(C)C=C(Nc2cccc(C)c2)C(=O)N1c1ccccc1 (stereo unspecified),?,–,·,–,–,·
CCOc1cc(/C=C2\C(=O)N(CCC#N)N=C2C)ccc1OCC(N)=O,71µM,–,–,–,–,19µM
COc1ccc(Cl)cc1NC(=O)Cn1c(=O)n(CCC(=O)NCc2ccc3c(c2)OCO3)c(=O)c2ccccc21,–,–,·,–,–,·
CC(=O)Nc1ccc(/C=N/NS(=O)(=O)c2cc(C)ccc2C)cc1,50µM,–,–,–,–,–
Cc1c(CC(=O)N2CCCCC2)c(=O)oc2cc3occ(C(C)(C)C)c3cc12,–,–,·,–,–,·
CC(C)Oc1ccc(C(=O)NC(=S)Nc2ccc(Cl)c(C(=O)O)c2)cc1,·,–,–,–,–,–
CNC(=S)N(CCc1c(C)[nH]c2ccc(OC)cc12)Cc1ccco1,50.1µM,–,–,?,?,–
O=C(Nc1ccc(S(=O)(=O)Nc2ccccc2)cc1)c1ccc(CN2CCOCC2)cc1,–,–,–,–,–,–
Cc1ccc(CNC(=O)c2cnc3c(-c4ccccc4)c(C)nn3c2C)o1,–,–,·,–,–,·
COc1ccc(-c2nn(-c3ccccc3)cc2CNC[C@H]2O[C@@H](n3cnc4c(N)ncnc43)[C@H](O)[C@@H]2O)cc1,·,–,–,·,–,–
COc1ccc(Cc2c(-c3ccc(C#N)cc3)nc3c(Cl)cc(C(F)(F)F)cn23)c(C)c1,·,·,–,·,·,–
COc1cccc(Cn2c(=O)c(-c3cccc(C#N)c3)nc3cnc(Nc4ccccc4)nc32)c1,–[12.7 µM],·,·,·,·,·
O=C(COC(=O)Cn1nnc2ccccc21)NC1CCCC1,–,–,–,–,–,–
O=C1C(=Cc2ccc(Br)o2)C(=O)c2ccccc21,20µM,?,-85,13µM,7.9µM,2.7µM
O=C(C[n+]1ccccc1)Nc1ccccc1[N+](=O)[O-],·,–,–,–,–,–
Cc1nn(-c2ccccc2)c2c1N(CC(=O)NCc1ccc(N(C)C)cc1)C(=O)CS2,–,–,·,?,–,·
CN(C)c1cccc(N=C2C=C(N3CCOCC3)CC(C)(C)C2)c1,3.16µM,–,–,–,50.1µM,–
FC(F)(F)c1cccc(-n2c(Cn3nnc4ccccc43)n[nH]c2=S)c1,·,–,–,–,–,–
COC(=O)C1=C2SC(C)C(=O)N2C(N)=C(C#N)C1c1ccc(OC)c(OC)c1 (stereo unspecified),?,–,-58,–,–,–
O=C(c1ccco1)N1CCN(Cc2cc(=O)oc3cc(O)ccc23)CC1,22.4µM,–,–,–,–,–
O=C(N/N=C/C(Cl)=C/c1ccccc1)c1ccncc1,–,–,–,–,–,–
COc1cccc(CNC(=O)Nc2cccs2)c1,45µM,–,–,–,–,–
CNC1C(O)C2OC3OC(C)CC(=O)[C@@]3(O)O[C@H]2[C@H](NC)C1O (stereo partly specified),–[2.33 µM],·,·,·,·,·
O=[N+]([O-])c1cccc(/C=N\N2CCN(c3ccc(Cl)cc3)CC2)c1,?,–,–,–,–,–
CC(CCc1ccccc1)NS(=O)(=O)c1ccc(Cl)c(C(=O)O)c1 (stereo unspecified),?,–,–,–,?,23.8µM
SMILES,G9a block,HP1b binding inh,PI5P4Ka inh,BAZ2B inh,JMJD2A Tudor inh,PLK1 PBD block
COC(=O)CSc1nnc(-c2sc3ccccc3c2Cl)o1,13µM,–,–,–,–,–
CCc1ccc(/C=C2/SC(=S)N(CCCC(=O)Nc3ccccc3C(=O)O)C2=O)cc1,?,–,–,–,50µM,24µM
O=C(Nc1ccc(N2CCOCC2)cc1)C1CCN(S(=O)(=O)c2ccc3c(c2)OCCO3)CC1,–,–,–,–,–,–
CN(C)S(=O)(=O)c1cccc(NC(=S)N/N=C/c2ccc(O)c(O)c2O)c1,3.16µM,?,-97.4,4.47µM,20µM,5.97µM
Cc1nnc(NC(=O)C2c3ccccc3Oc3ccccc32)s1,11µM,?,–,–,–,21µM
Cn1ncc(C#N)c1NC(=O)C1CC(c2ccccc2Cl)=NO1 (stereo unspecified),·,–,–,–,?,29.9µM
O=C(Nc1cccc(NC(=O)c2ccccc2)n1)c1ccccc1,–,–,–,–,–,–
COC(=O)c1c(-c2ccc(N(C)C)cc2)oc2c1C(OC)CCC2 (stereo unspecified),·,·,–,·,·,–
O=C1c2ccccc2C(=O)c2c1cccc2N(CCO)CCO,45µM,?,–,50µM,?,–
O=C(Nc1ccc2oc(-c3ccccc3Cl)nc2c1)c1ncn[nH]1,?,–,·,50µM,28µM,–
CC(NC(=O)CSc1nnc(CC(=O)Nc2ccc(Cl)c(Cl)c2)n1C)c1ccccc1 (stereo unspecified),13µM,–,·,?,–,–
C#CCNc1c2c(nc3nnnn13)CCCC2,–,–,–,–,–,–
COc1cc(NC(=O)c2ccccc2F)c(OC)cc1NC(=O)CN1CCOCC1,45µM,–,–,–,–,–
O=Cc1ccc(O)c2ncccc12,?,–,–,1.3µM,2.8µM,–
N#CCC(=O)Nc1ccc(C(=O)OCC(=O)c2ccc3c(c2)OCCO3)cc1,–,–,-74.2,–,17.8µM,11.9µM
COc1ccc(-c2nc3cnc(OC)nc3n(-c3ccccc3)c2=O)cc1,–[0.501 µM],·,·,·,·,·
CC(=O)C1=C(O)C(=O)N(Cc2ccco2)C1c1ccccc1 (stereo unspecified),50µM,–,·,?,?,–
O=C(Nc1nnc(SCc2ccc(F)cc2)s1)c1cccnc1Cl,?,–,–,–,–,–
CCCCn1c(N)c(N(CCOC)C(=O)CSCc2cccc(C)c2)c(=O)[nH]c1=O,?,–,–,–,–,–
CN(C(=O)c1sc2nc(N3CCOCC3)c3c(c2c1N)CCCC3)c1ccccc1,?,–,–,–,–,–
COc1c(Cl)cc(Cl)cc1C(=O)Nc1cccc(-c2nc3ccccc3o2)c1C,–,–,·,–,–,·
CC1=NN(c2ccc(F)cc2)C(=O)C1C(c1cccc(O)c1)c1c(C)[nH]n(-c2ccc(F)cc2)c1=O (stereo unspecified),?,–,–,–,–[11.4 µM],5.32µM
O=C(N/N=C/c1cc(Br)ccc1O)C(c1ccncc1)N1CCOCC1 (stereo unspecified),–,–,–,50µM,79µM,–
COc1ccc(-c2noc([C@@H]3O[C@H](CO)[C@H](O)[C@H](O)[C@H]3O)n2)cc1OC,·,·,–,·,·,–
